Inconclusive results are not listed. Where a call stands in place of a potency, no number is given. Activity calls are given as the source filed them. Unless noted, calls follow the shape of the full dose curve.

5-hydroxytryptamine receptor 2A (Homo sapiens), sequence (P28223 whole entry, looked up): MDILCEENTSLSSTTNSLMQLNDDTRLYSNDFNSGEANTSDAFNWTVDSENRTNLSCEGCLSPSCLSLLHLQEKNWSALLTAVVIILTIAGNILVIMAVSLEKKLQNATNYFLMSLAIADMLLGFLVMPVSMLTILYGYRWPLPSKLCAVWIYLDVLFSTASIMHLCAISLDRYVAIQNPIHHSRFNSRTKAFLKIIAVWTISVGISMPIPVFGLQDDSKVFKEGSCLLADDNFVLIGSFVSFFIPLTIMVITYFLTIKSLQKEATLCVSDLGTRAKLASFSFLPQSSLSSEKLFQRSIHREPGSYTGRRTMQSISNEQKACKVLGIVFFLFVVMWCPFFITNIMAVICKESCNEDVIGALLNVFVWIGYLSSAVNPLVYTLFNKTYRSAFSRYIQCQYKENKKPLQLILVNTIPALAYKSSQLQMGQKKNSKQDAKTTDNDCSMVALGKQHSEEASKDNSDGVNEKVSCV

Test system in the first experiment: not listed separately
The experiment can be described thus: p53 small molecule agonists, cell-based qHTS assay: qHTS cell viability counter screen (AID 1963581). Also: nearly all actives have a fitted effect of over 45% in size. Also: potency is read from the fitted curve at half-maximal effect. Particulars: p53RE-bla HCT-116 viability, ATP luminescence, 16 h; series mostly up to 66 µM. An outline of the steps: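 Viability was counter-screened in parallel with the p53 agonist reporter by measuring intracellular ATP luminescence in the same HCT-116 p53RE-bla wells after 16 h compound treatment at 37 C.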
As to `N#Cc1sc2c(=O)c3ccccc3c(=O)c=2sc1C#N`, the Potency is 4.08 µM (active).
The same measure, in the same setting: next, `C=CC(=O)OCC`: “inactive”; `Cc1c(Cl)c(=O)oc2cc(OP(=O)(OCCCl)OCCCl)ccc12`: “inactive”; `CC1=NNC(=O)N(/N=C/c2cccnc2)C1`: “inactive”.
Still for that read-out and setting: with `[O-][Cl+3]([O-])([O-])O` the entry was “inactive”; with `CCn1cc[n+](C)c1` (tested in a mixture with another compound), “inactive”; with `CCOC(=O)C(Cl)Cc1cc(-n2nc(C)n(C(F)F)c2=O)c(F)cc1Cl` (stereo unspecified), “inactive”.
The same measure, in the same setting: next, `CSC(C)(C)/C=N/O`: “inactive”; `C=CCC1(C(C)CC)C(=O)NC(=O)NC1=O` (stereo unspecified): “inactive”.
As for `CCOP(=O)(SC(C)CC)N1CCSC1=O` (stereo unspecified), the Potency result was “inactive”.
Still for that read-out and setting: with `CCOP(=S)(OCC)Oc1cc(-c2ccccc2)on1` the entry was “inactive”.
Same read-out and setting: with `CCNP(=S)(OC)O/C(C)=C/C(=O)OC(C)C` (stereo unspecified) the entry was “inactive”; with `COP(=O)(OC)O/C(C)=C/C(=O)N(C)C`, “inactive”; with `CCOC(=O)CCN(SN(C)C(=O)Oc1cccc2c1OC(C)(C)C2)C(C)C`, “inactive”.
The same measure, in the same setting: with `CN1C2CCC(C)(C)C1CC(OC(=O)C(O)(c1cccs1)c1cccs1)C2` (stereo unspecified) the entry was “inactive”; with `O=C1OC(=O)C2C1C1(Cl)C(Cl)=C(Cl)C2(Cl)C1(Cl)Cl` (stereo unspecified), “inactive”.
Take `NNCc1ccccc1`: the Potency entry was “inactive”.
As for `ClC(Br)Br`, the Potency entry was “inactive”.
Same read-out and setting: next, `C#CC(C)(C)O`: “inactive”; `CCN1CCC2(CC1)COc1cc3c(cc12)N(C(=O)c1ccc(-c2ccc(-c4nnc(C)o4)cc2C)cc1)CC3`: 42.2 µM (active); `CNC(=O)O/N=C(\C)C(C)S(C)(=O)=O` (stereo unspecified): “inactive”.
The same measure, in the same setting: with `CCOC(=O)c1cn2nc(OP(=S)(OCC)OCC)cc2nc1C` the entry was “inactive”.
In the case of `CC(C)(c1ccc(O)c(-c2ccccc2)c1)c1ccc(O)c(-c2ccccc2)c1`, the Potency was 20.4 µM (active).
For `CCC1(c2ccccc2)C(=O)N(COC)C(=O)N(COC)C1=O`, the Potency result is “inactive”.
The same measure, in the same setting: with `CCS(=O)(=O)CCSP(=O)(OC)OC` the entry was “inactive”; with `O=C(NC(O)C(Cl)(Cl)Cl)NC(O)C(Cl)(Cl)Cl` (stereo unspecified), “inactive”; with `CNC(=O)Oc1cccc(N=CN(C)C)c1`, “inactive”.
On the same count and under the same terms, next, `ClCc1ccccc1Cl`: “inactive”; `CCOP(=S)(OCC)Oc1nc(Cl)n(C(C)C)n1`: “inactive”; `CCOP(=S)(OCC)Oc1ccc(Cl)cc1Cl`: “inactive”.
Still for that read-out and setting: with `CC(C)O.CC(C)O.OCCN(CCO)CCO.OCCN(CCO)CCO.[Ti]` the entry was “inactive”; with `CN(C)S(=O)(=O)N(SC(F)(Cl)Cl)c1ccccc1`, “inactive”.
Consider `CNC(=O)O/N=C(/CSC)C(C)(C)C`, for which the Potency result was “inactive”.
The same measure, in the same setting: next, `C/C=C/C=O`: “inactive”.
Same read-out and setting: next, `CNC(=O)Oc1ccccc1C(C)C`: “inactive”.

Test system in the next experiment: not listed separately
The experiment can be described thus: p53 small molecule agonists, cell-based qHTS assay (AID 1963582; active = well fitted activation curve with a large enough effect in the signal ratio in the repeat runs, not every such curve was filed as active; the % refers to the signal ratio). The note with it: HCT-116 p53RE-bla reporter, beta-lactamase FRET ratio, 16 h; series mostly up to 66 µM. An outline of the steps: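 Cells carrying a p53-responsive bla reporter are treated with test compounds for 16 h at 37 C; beta-lactamase activity is then detected with LiveBLAzer B/G FRET substrate after 2 h at room temperature.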
As for `Cc1c(Cl)c(=O)oc2cc(OP(=O)(OCCCl)OCCCl)ccc12`, the Potency entry was “inactive”.
Still for that read-out and setting: with `CC1=NNC(=O)N(/N=C/c2cccnc2)C1` the entry was “inactive”; with `C=CCC1(C(C)CC)C(=O)NC(=O)NC1=O` (stereo unspecified), “inactive”; with `CCOP(=S)(OCC)Oc1cc(-c2ccccc2)on1`, “inactive”.
Still for that read-out and setting: with `CCNP(=S)(OC)O/C(C)=C/C(=O)OC(C)C` (stereo unspecified) the entry was “inactive”; with `COP(=O)(OC)O/C(C)=C/C(=O)N(C)C`, “inactive”; with `CCOC(=O)CCN(SN(C)C(=O)Oc1cccc2c1OC(C)(C)C2)C(C)C`, “inactive”.
For the compound `CN1C2CCC(C)(C)C1CC(OC(=O)C(O)(c1cccs1)c1cccs1)C2` (stereo unspecified), the Potency result was “inactive”.
On the same count and under the same terms, with `C[C@H](CN1CCOCC1)C(C(=O)N1CCCC1)(c1ccccc1)c1ccccc1` the entry was “inactive”; with `ClC(Br)Br`, “inactive”; with `CCOC(=O)c1cn2nc(OP(=S)(OCC)OCC)cc2nc1C`, “inactive”.
As for `CCS(=O)(=O)CCSP(=O)(OC)OC`, the Potency result was “inactive”.
On the same count and under the same terms, with `CNC(=O)Oc1cccc(N=CN(C)C)c1` the entry was “inactive”; with `CCOP(=S)(OCC)Oc1nc(Cl)n(C(C)C)n1`, “inactive”; with `CCOP(=S)(OCC)Oc1ccc(Cl)cc1Cl`, “inactive”.
Still for that read-out and setting: with `CN(C)S(=O)(=O)N(SC(F)(Cl)Cl)c1ccccc1` the entry was “inactive”; with `CNC(=O)O/N=C(/CSC)C(C)(C)C`, “inactive”.
On the same count and under the same terms, next, `CNC(=O)Oc1ccccc1C(C)C`: “inactive”.

A further experiment concerns the target 5-hydroxytryptamine receptor 2A (Homo sapiens) (UniProt P28223). Description: 5-hydroxytryptamine receptor 2A (HTR2A) small molecule antagonists, cell-based qHTS assay (AID 1963586). Also: nearly all actives have a fitted effect of over 45% in size. Also: potency is read from the fitted curve at half-maximal effect. The note with it: HTR2A-CHO cells, DOI-induced calcium flux, fluorescence; series mostly up to 61.5 µM. An outline of the steps: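 CHO cells stably expressing human HTR2A were plated for 18 h at 37 C, then loaded with calcium dye for 1 h. Compounds were preincubated 5 min at room temperature before DOI (4 nM solution) was added. Kinetic fluorescence was read for 3 min.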
With `C=CC(=O)OCC`, the Potency result was “inactive”.
On the same count and under the same terms, with `Cc1c(Cl)c(=O)oc2cc(OP(=O)(OCCCl)OCCCl)ccc12` the entry was “inactive”; with `O=C(CBr)Nc1ccc(Cl)cc1C(=O)c1ccccc1F`, “inactive”; with `CC1=NNC(=O)N(/N=C/c2cccnc2)C1`, “inactive”.
On the same count and under the same terms, with `[O-][Cl+3]([O-])([O-])O` the entry was “inactive”; with `CCn1cc[n+](C)c1` (tested in a mixture with another compound), “inactive”.
Same read-out and setting: with `COc1ccc(C(=O)c2c(C)n(CCN3CCOCC3)c3ccccc23)cc1` the entry was “inactive”; with `CSC(C)(C)/C=N/O`, “inactive”.
For `CCOP(=O)(SC(C)CC)N1CCSC1=O` (stereo unspecified), the Potency result was “inactive”.
The same measure, in the same setting: next, `CCOP(=S)(OCC)Oc1cc(-c2ccccc2)on1`: “inactive”; `CCNP(=S)(OC)O/C(C)=C/C(=O)OC(C)C` (stereo unspecified): “inactive”.
Still for that read-out and setting: with `COP(=O)(OC)O/C(C)=C/C(=O)N(C)C` the entry was “inactive”; with `CCOC(=O)CCN(SN(C)C(=O)Oc1cccc2c1OC(C)(C)C2)C(C)C`, “inactive”.
Same read-out and setting: next, `CN1C2CCC(C)(C)C1CC(OC(=O)C(O)(c1cccs1)c1cccs1)C2` (stereo unspecified): “inactive”; `O=C1OC(=O)C2C1C1(Cl)C(Cl)=C(Cl)C2(Cl)C1(Cl)Cl` (stereo unspecified): “inactive”.
`C[C@H](CN1CCOCC1)C(C(=O)N1CCCC1)(c1ccccc1)c1ccccc1`: the Potency entry was “inactive”.
Consider `NNCc1ccccc1`, for which the Potency entry was “inactive”.
Same read-out and setting: with `C#CC(C)(C)O` the entry was “inactive”; with `CCN1CCC2(CC1)COc1cc3c(cc12)N(C(=O)c1ccc(-c2ccc(-c4nnc(C)o4)cc2C)cc1)CC3`, “inactive”.
In the case of `CNC(=O)O/N=C(\C)C(C)S(C)(=O)=O` (stereo unspecified), the Potency entry was “inactive”.
Same read-out and setting: next, `CCOC(=O)c1cn2nc(OP(=S)(OCC)OCC)cc2nc1C`: “inactive”; `CC(C)(c1ccc(O)c(-c2ccccc2)c1)c1ccc(O)c(-c2ccccc2)c1`: 18.8 µM (active); `CCC1(c2ccccc2)C(=O)N(COC)C(=O)N(COC)C1=O`: “inactive”.
Still for that read-out and setting: next, `CCS(=O)(=O)CCSP(=O)(OC)OC`: “inactive”; `c1cc[n+]2c(c1)-c1cccc[n+]1CC2`: “inactive”.
The same measure, in the same setting: with `O=C(NC(O)C(Cl)(Cl)Cl)NC(O)C(Cl)(Cl)Cl` (stereo unspecified) the entry was “inactive”.
For `ClCc1ccccc1Cl`, the Potency result is “inactive”.
Same read-out and setting: next, `CCOP(=S)(OCC)Oc1nc(Cl)n(C(C)C)n1`: “inactive”; `CCOP(=S)(OCC)Oc1ccc(Cl)cc1Cl`: “inactive”.
Same read-out and setting: with `CC(C)O.CC(C)O.OCCN(CCO)CCO.OCCN(CCO)CCO.[Ti]` the entry was “inactive”; with `CN(C)S(=O)(=O)N(SC(F)(Cl)Cl)c1ccccc1`, “inactive”; with `CNC(=O)O/N=C(/CSC)C(C)(C)C`, “inactive”.
As for `C/C=C/C=O`, the Potency result was “inactive”.

The values above are taken from PubChem BioAssay (Tox21).
